# Records with an inconclusive call do not appear. Where a call stands in place of a potency, no number is given. Activity calls are given as the source filed them. Calls follow the shape of the dose curve; as a rule, active = well fitted curve in the direction sought with a large enough effect; inconclusive = small, poorly fitted or top-dose-only effect, or another doubt; inactive = no such curve, though single readings can be large; an effect the other way counts as inactive or inconclusive.
# Experiments:
# [1] = target: Catechol O-methyltransferase (Homo sapiens) (UniProt P21964); assay: Confirmatory Screen for Target Class Profiling of Small Molecule Inhibitors of Methyltransferases (AID 1745852); conditions: MTase-Glo luminescence, SAH detection, recombinant enzyme; measured here: COMT max response; stronger effect = lower value
# Sequence of Catechol O-methyltransferase (Homo sapiens) (P21964 whole entry, looked up): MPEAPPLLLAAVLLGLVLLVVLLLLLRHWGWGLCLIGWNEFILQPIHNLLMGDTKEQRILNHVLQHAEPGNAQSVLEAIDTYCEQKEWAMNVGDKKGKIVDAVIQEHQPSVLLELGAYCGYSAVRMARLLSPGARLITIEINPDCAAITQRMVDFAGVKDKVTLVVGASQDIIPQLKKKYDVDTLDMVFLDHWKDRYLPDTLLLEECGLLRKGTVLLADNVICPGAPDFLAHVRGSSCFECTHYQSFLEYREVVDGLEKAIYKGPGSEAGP
# [2] = target: Guanidinoacetate N-methyltransferase (Homo sapiens) (UniProt Q14353); assay: as above; conditions: MTase-Glo luminescence, SAH detection, recombinant enzyme; activity change, negative = inhibition: at 57.3 µM (top of the series) unless noted; series mostly up to 57.3 µM
# [3] = target: Nicotinamide N-methyltransferase (Homo sapiens) (UniProt P40261); assay: as above; conditions: MTase-Glo luminescence, SAH detection, recombinant enzyme; measured here: NNMT max response; stronger effect = lower value
# Sequence of Nicotinamide N-methyltransferase (Homo sapiens) (P40261 whole entry, looked up): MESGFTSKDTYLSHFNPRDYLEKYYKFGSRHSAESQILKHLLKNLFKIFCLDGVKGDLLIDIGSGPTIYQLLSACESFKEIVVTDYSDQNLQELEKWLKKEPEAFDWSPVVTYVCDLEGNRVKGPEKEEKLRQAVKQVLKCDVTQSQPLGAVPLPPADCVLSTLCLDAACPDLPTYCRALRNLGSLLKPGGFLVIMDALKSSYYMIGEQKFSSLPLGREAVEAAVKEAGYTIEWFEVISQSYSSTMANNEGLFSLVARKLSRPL
# [4] = target: Phenylethanolamine N-methyltransferase (Homo sapiens) (UniProt P11086); assay: as above; conditions: MTase-Glo luminescence, SAH detection, recombinant enzyme; measured here: PNMT max response; stronger effect = lower value
# Sequence of Phenylethanolamine N-methyltransferase (Homo sapiens) (P11086 whole entry, looked up): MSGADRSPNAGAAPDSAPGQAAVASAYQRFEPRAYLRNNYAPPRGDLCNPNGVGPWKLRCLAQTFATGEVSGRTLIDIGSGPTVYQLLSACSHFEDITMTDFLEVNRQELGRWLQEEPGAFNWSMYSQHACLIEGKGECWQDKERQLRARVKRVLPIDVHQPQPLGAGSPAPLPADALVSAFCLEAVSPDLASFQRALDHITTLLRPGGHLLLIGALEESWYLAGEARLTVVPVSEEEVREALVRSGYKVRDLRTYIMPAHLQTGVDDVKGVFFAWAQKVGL
# [5] = target: Glutathione peroxidase 1 (Homo sapiens) (UniProt P07203); assay: Primary qHTS Assay for Inhibitors of Recombinant Selenoprotein Glutathione Peroxidase 1 (GPX1) (AID 1845191); conditions: recombinant GPX1, GR-coupled NADPH fluorescence, 15 min; series mostly up to 48.8 µM; also: nearly all actives have a fitted effect of over 65% in size
# Sequence of Glutathione peroxidase 1 (Homo sapiens) (P07203 whole entry, looked up): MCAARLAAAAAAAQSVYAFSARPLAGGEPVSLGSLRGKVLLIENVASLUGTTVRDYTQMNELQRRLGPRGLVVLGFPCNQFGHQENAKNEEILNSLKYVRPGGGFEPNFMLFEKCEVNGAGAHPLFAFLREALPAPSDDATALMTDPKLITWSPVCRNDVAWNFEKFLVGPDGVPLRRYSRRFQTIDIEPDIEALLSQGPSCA
# In short: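 GR-coupled assay: compounds preincubated 30 min at room temperature with GPX1, then reaction started with CHP; final 10 nM GPX1, 1 mM GSH, 0.5 mM CHP, 0.5 mM NADPH, 100 nM GR, 0.01% BSA, pH 7.5 Tris buffer. NADPH fluorescence (340/450 nm) read at 0 and 15 min.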
# [6] = target: Phospholipid hydroperoxide glutathione peroxidase GPX4 (Homo sapiens) (UniProt P36969); assay: Primary qHTS Assay for Inhibitors of Recombinant Selenoprotein Glutathione Peroxidase 4 (GPX4) (AID 1845192); conditions: recombinant GPX4, GR-coupled NADPH fluorescence, 15 min; series mostly up to 50 µM; also: nearly all actives have a fitted effect of over 65% in size
# Sequence of Phospholipid hydroperoxide glutathione peroxidase GPX4 (Homo sapiens) (P36969 whole entry, looked up): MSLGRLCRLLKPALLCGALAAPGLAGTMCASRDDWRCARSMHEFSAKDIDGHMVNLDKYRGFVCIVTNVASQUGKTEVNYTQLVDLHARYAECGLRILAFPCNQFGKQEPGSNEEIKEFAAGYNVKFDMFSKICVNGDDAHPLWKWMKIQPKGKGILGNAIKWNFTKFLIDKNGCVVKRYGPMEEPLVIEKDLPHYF
# In short: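 GR-coupled assay: recombinant GPX4 preincubated 30 min with compound at room temperature; final 200 nM GPX4, 1 mM GSH, 0.5 mM cumene hydroperoxide, 0.5 mM NADPH, 100 nM GR, 0.01% BSA, pH 7.5 Tris. NADPH fluorescence (340/450 nm) read at 0 and 15 min.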
# [7] = Primary fluorescence-based thiol-reactive (MSTI) qHTS assay for identification of artifact compounds. (AID 1845221); conditions: MSTI thiol-reactivity probe, 1 h; series mostly up to 53.8 µM; also: nearly all actives have a fitted effect of over 65% in size; also: potency is read from the fitted curve at half-maximal effect
# In short: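 MSTI probe at 4 uM final in 2% DMSO/PBS pH 7.4; compounds, 1 h at room temperature in dark. Fluorescence Ex/Em 525/598 nm, normalised to Acetyl-MSTI and MSTI, fitted to 4-parameter Hill.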
# [8] = tested on: Nanoluciferase (engineered Oplophorus gracilirostris luciferase); assay: Primary Nanoluciferase (NLuc) qHTS assay for identification of artifact compounds. (AID 1845222); conditions: NLuc-conditioned medium, Nano-Glo luminescence, 5 min; series mostly up to 54.1 µM
# In short: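 Diluted conditioned medium from NLuc-expressing S16 cells treated with compounds for 15 min at room temperature, then Nano-Glo substrate added; luminescence read after 5 min. Percent inhibition versus no-enzyme and DMSO controls fitted to 4-parameter Hill equation.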
# [9] = HepG2 viability counterscreen (readout 2: ATP content) against the NCATS DSHEA and TCM libraries (AID 1794840); conditions: ATP content luminescence; series mostly up to 27.3 µM;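 also: HepG2 cells exposed to substances for about 24 h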
# In short: (§1)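 Cytotoxicity was assessed in HepG2 cells plated at 1,000 cells/well and exposed for about 24 hours to a concentration series. Protease activity and ATP content were measured sequentially in each well.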
# [10] = Viability counterscreen for antagonist of constitutive androstane receptor (CAR) against the NCATS DSHEA and TCM libraries (AID 1794837); conditions: CAR reporter cell line viability counterscreen, qHTS; series mostly up to 40 µM;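 also: compound exposure lasted 24 h before viability reading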
# In short: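 Fluorescence from CellTiter-Fluor reports live-cell protease activity in HepG2-CYP2B6-hCAR cells treated for 24 h with substances alongside 48 uM CITCO.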
# [11] = Viability counterscreen for agonist of constitutive androstane receptor (CAR) against the NCATS DSHEA and TCM libraries (AID 1794838); conditions: HepG2 cell viability counterscreen, CAR agonist assay, co-treated with 0.75 µM CAR antagonist; series mostly up to 40 µM;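 also: cells exposed to compound for 24 h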
# In short: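 In agonist mode, PK11195 is added at 0.75 uM final to HepG2-CYP2B6-hCAR cells dosed with test substances. Cultures incubate 24 h at 37C before a protease-based fluorogenic viability readout.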
# [12] = target: Nuclear receptor subfamily 1 group I member 3 (Homo sapiens) (UniProt Q14994); assay: Primary qHTS for agonist of constitutive androstane receptor (CAR) against the NCATS DSHEA and TCM libraries (AID 1794839); conditions: CAR agonist reporter cells, qHTS luminescence, CAR antagonist co-added at 0.75 µM; series mostly up to 40 µM;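 also: HepG2 cells expressing human CAR with a CYP2B6 reporter plus PK11195 antagonist; luciferase reporter luminescence read with ONE-Glo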
# Sequence of Nuclear receptor subfamily 1 group I member 3 (Homo sapiens) (Q14994 whole entry, looked up): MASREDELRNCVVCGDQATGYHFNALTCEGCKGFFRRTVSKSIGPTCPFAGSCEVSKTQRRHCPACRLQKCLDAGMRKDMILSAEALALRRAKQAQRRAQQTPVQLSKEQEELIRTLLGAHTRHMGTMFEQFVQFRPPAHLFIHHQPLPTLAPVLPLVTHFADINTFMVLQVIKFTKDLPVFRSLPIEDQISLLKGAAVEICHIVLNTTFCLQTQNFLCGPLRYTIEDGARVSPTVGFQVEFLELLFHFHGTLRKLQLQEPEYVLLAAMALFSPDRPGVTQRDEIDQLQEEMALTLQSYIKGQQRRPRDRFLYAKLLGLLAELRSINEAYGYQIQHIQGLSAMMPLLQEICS
# In short: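 Cells stably carrying hCAR and a CYP2B6 reporter (HepG2 background) are seeded and allowed 5 h to adhere. Substances at multiple concentrations are added alongside 0.75 µM PK11195, and luciferase signal is measured after 24 h.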
# [13] = HepG2 viability counterscreen (readout 1: protease activity) against the NCATS DSHEA and TCM libraries (AID 1794841); conditions: qHTS concentration series; series mostly up to 27.3 µM;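 also: cells exposed to compounds for about 24 h before the protease read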
# In short: as §1
# [14] = target: Luciferin 4-monooxygenase (Photinus pyralis) (UniProt P08659); assay: Primary firefly luciferase (FLuc) qHTS assay for identification of artifact compounds. (AID 1845220); conditions: purified firefly luciferase, luminescence, 5 min; series mostly up to 54.1 µM; also: nearly all actives have a fitted effect of over 60% in size
# In short: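 D-luciferin and ATP (10 uM each, final) in Tris acetate buffer pH 7.6 were incubated with compounds for 15 min at room temperature. The reaction was started with 10 nM Photinus pyralis luciferase and luminescence read after 5 min. Percent inhibition was fitted to a 4-parameter Hill equation.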
# [15] = NCATS anti-infectives library activity on HEK293 viability as a counter-qHTS vs the C. elegans viability qHTS (AID 1745854); conditions: HEK293 viability counter-screen; series mostly up to 41.8 µM;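 also: HEK293 cells exposed to compounds for 24 hr before the viability read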
# In short: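 Cytotoxicity in human HEK293 cells is measured by ATP-dependent CellTiter-Glo luminescence following a 24 hr incubation with titrated library compounds at 37C. Top final concentration is 41.7 uM.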
smiles,measurement,setting,value
CC(C)(O)/C=C1/C(=O)C(C)(C)C(=O)C(C)(C)C1(O)O[C@@H]1O[C@H](COC(=O)c2cc(O)c(O)c(O)c2)[C@@H](O)[C@H](O)[C@H]1O (some centres not stated),activity,[1],-56.9%
same,"activity change, negative = inhibition",[2],-2.31% [at 19.1 µM]
same,activity,[3],-1.53%
same,activity,[4],-0.785%
same,Potency,[5],inactive
same,Potency,[6],inactive
same,Potency,[7],0.707 µM (active)
same,Potency,[8],inactive
Oc1cc(O)c2c(c1)OC(c1ccc(O)c(O)c1)C(O)C2 (configuration not stated),outcome,[9],inactive
CC1CC(O)C2(C)C(C(=O)O)=CCCC2C1(C)CCc1ccoc1 (configuration not stated),activity,[1],-89.3%
same,"activity change, negative = inhibition",[2],2.37%
same,activity,[3],2.05%
same,activity,[4],2.03%
same,Potency,[5],inactive
same,Potency,[6],inactive
same,Potency,[7],inactive
same,Potency,[8],inactive
CC1=C(/C=C/C(C)=C/C=C/C(C)=C/C=C/C=C(C)/C=C/C=C(C)/C=C/C2=C(C)CCCC2(C)C)C(C)(C)CCC1,outcome,[10],inactive
same,outcome,[11],inactive
same,outcome,[12],inactive
same,outcome,[9],inactive
same,outcome,[13],inactive
same,Potency,[5],inactive
same,Potency,[6],inactive
COc1ccc(/C=C/C(=O)O[C@@H]2[C@@H](OC(C)=O)[C@@H](OC(C)=O)[C@H](O[C@H]3[C@@H]4C=CO[C@@H](O[C@@H]5O[C@H](CO)[C@@H](O)[C@H](O)[C@H]5O)[C@@H]4[C@@]4(CO)O[C@@H]34)O[C@H]2C)cc1O,activity,[1],-68.6%
same,"activity change, negative = inhibition",[2],-5.06% [at 19.1 µM]
same,activity,[3],-11.7%
same,activity,[4],-9.65%
same,Potency,[5],inactive
same,Potency,[6],inactive
same,Potency,[8],inactive
CC1(CO)CC[C@]2(C(=O)O[C@@H]3O[C@H](CO)[C@@H](O)[C@H](O)[C@H]3O)CC[C@]3(C)C(=CCC4[C@@]5(C)C[C@H](O)[C@H](O[C@@H]6OC[C@@H](O)[C@H](O)[C@H]6O)[C@@](C)(CO)C5CC[C@]43C)C2C1 (some centres not stated),activity,[1],-56.9%
same,"activity change, negative = inhibition",[2],0.83% [at 19.1 µM]
same,activity,[3],2.23%
same,activity,[4],2.01%
same,Potency,[5],inactive
same,Potency,[6],inactive
same,"activity change, negative = inhibition",[14],4.3% [at 11.6 µM] (inactive)
same,"activity, negative = inhibition",[8],0% [at 11.6 µM] (inactive)
CC[C@@H](C(=O)O)[C@@H]1O[C@@H]([C@@H](C)[C@H](O)[C@H](C)C(=O)[C@H](CC)[C@H]2O[C@]3(C=C[C@@H](O)[C@]4(CC[C@@](C)([C@H]5CC[C@](O)(CC)[C@H](C)O5)O4)O3)[C@H](C)C[C@@H]2C)[C@@H](C)C[C@@H]1C,Potency,[5],inactive
CC(C)(O)CNc1nc(Nc2ccnc(C(F)(F)F)c2)nc(-c2cccc(C(F)(F)F)n2)n1,outcome,[15],inactive
same,Potency,[5],inactive
same,Potency,[6],inactive
same,Potency,[14],inactive
same,Potency,[7],inactive
same,Potency,[8],inactive
COC(=O)C1=COC(OC2OC(CO)C(O)C(O)C2O)C2C1CC(OC(=O)C(O)CC(=O)O)C2C (configuration not stated),activity,[1],-63.4%
same,"activity change, negative = inhibition",[2],1.08% [at 29.8 µM]
same,activity,[3],1.84%
same,activity,[4],1.07%
same,Potency,[6],inactive
same,Potency,[14],inactive
same,Potency,[7],13 µM (active)
same,Potency,[8],inactive
CC(=O)Oc1c(C)cc(OCC(O)CNC(C)C)c(C)c1C (configuration not stated),Potency,[5],inactive
same,Potency,[6],inactive
Cc1nnc(C(C)C)n1C1CC2CCC(C1)N2CC[C@H](NC(=O)C1CCC(F)(F)CC1)c1ccccc1 (some centres not stated),outcome,[15],inactive
same,Potency,[5],inactive
same,Potency,[6],inactive
same,Potency,[14],inactive
same,Potency,[7],inactive
same,Potency,[8],inactive
